The list is not random: actives were taken first. Their share in the collection is about 2.8%.
Pol iota inh: blocks human DNA polymerase iota activity; 1% of 390,000 active; Pol iota fluorescent replication assay, 10 min; Q9UNA4; Potency, µM (titrated, usually from 115 µM), most hits filed as inhibitors
Target sequence (Q9UNA4 whole entry, looked up): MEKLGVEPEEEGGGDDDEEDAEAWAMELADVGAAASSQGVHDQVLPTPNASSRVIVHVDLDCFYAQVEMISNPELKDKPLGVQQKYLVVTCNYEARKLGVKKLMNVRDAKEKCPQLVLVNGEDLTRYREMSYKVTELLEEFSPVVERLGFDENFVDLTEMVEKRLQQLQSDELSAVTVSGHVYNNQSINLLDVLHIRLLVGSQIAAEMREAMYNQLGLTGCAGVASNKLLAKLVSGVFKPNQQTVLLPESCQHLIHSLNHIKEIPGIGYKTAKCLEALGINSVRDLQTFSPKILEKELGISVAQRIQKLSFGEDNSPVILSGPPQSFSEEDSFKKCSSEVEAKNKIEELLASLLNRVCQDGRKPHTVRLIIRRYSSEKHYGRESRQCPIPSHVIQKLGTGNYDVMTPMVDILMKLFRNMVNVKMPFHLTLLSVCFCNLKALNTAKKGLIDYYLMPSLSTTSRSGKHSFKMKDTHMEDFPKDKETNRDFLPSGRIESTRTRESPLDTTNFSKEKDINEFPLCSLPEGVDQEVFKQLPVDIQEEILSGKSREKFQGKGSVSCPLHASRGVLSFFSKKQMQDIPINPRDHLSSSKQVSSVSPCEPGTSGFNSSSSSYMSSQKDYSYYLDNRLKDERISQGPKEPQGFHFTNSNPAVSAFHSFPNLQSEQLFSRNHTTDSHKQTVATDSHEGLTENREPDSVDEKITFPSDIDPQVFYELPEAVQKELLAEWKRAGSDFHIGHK
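Fluorescent replication assay read twice, at 0 min and 10 min after adding 50 nM (final) substrate. Enzyme (10 nM) and compounds were first incubated 15 min at room temperature; enzyme-free buffer wells were negative controls.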
Pol kappa inh-1: DNA polymerase kappa (human) inhibition. purified Pol kappa, fluorescent DNA synthesis assay, 10 min. Potency, µM (top dose mostly 107 µM), usual class: inhibitors. 0.53% of 400,000 active. AID 588579
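Fluorescent qHTS in 1536-well format: enzyme (10 nM) and compound sat 15 min at room temperature before 50 nM substrate (final) was added. Signal taken at 0 and 10 min; no-enzyme buffer wells were negative controls.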
PI5P4K alpha inh: blocks human PI5P4K alpha kinase activity | max response, % | 1.2% of 330,000 active | PI5P4Kalpha enzyme, ADP-Glo luminescence, 60 min; hits give low values | AID 652105; active = max response of -50% or lower; inconclusive = between -30% and -50%; inactive = -30% or higher; note: value at the top dose of about 77 µM
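Single end-point luminescence (ADP-Glo) quantified ADP from PI5P4Kalpha turnover; ATP 5 microM final, 1 h at RT, 0.1% CHAPS and 0.28 mM EGTA in HEPES pH 7.4.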
Pol beta inh: DNA polymerase beta (human) inhibition; P06746; Pol beta primer extension/strand displacement, fluorescence kinetic; Potency, µM (series often up to 114 µM), usual class: inhibitors; 1.3% of 340,000 active
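10 nM enzyme + cpd, 15 min RT; start with substrate 50 nM final; read 0 min and after 10 min RT. Corrected, normalized data; 4-parameter Hill curve fit.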
Pol eta inh-1: DNA polymerase eta (human) inhibition; 1.2% of 390,000 active; Potency, µM (highest dose often 114 µM), hits mostly inhibitors; recombinant Pol eta, fluorescent DNA replication assay; AID 588591; Q9Y253
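Pol eta (10 nM) was preincubated with compounds for 15 min at room temperature, after which fluorescent replication substrate (50 nM final) was added to start the reaction. Fluorescence was read kinetically at 0 and 10 min.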
WRN inhibitor: blocks human WRN helicase | Potency, µM (series often up to 114 µM), usual class: inhibitors | AID 651768 | 0.46% of 360,000 active | Q14191 | WRN helicase unwinding, fluorescent forked duplex, kinetic; note: nearly all actives have a fitted effect of over 55% in size
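Kinetic red-fluorescence monitoring (525/598 nm) tracks WRN helicase activity after 100 nM fluorophore-quencher forked duplex and 2 mM ATP are added to 20 nM enzyme pretreated 15 min at room temperature with compound.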
GALK confirm: galactokinase (human) inhibition, confirmation; shares compounds with Pol eta inh-1; purified GALK, Kinase-Glo ATP depletion luminescence; Potency, µM (series often up to 115 µM), actives largely listed as inhibitors; 70% of 150 active
Redox cycling: redox cycling activity in phenol red-HRP assay | Potency, µM (titrated, usually from 115 µM), hits mostly inhibitors | 40% of 150 active | AID 2035 | Phenol red-HRP H2O2 redox cycling, absorbance 600 nm | shares compounds with Pol eta inh-1
HEK293 viability: counter-screen for GALK inhibitors: HEK293 cell cytotoxicity; shares compounds with Pol eta inh-1; HEK-293 viability, ATP luminescence (CellTiter-Glo), 24/48 h; Potency, µM (highest dose often 46.1 µM), hits mostly inhibitors; 10% of 170 active; AID 2547
Pol kappa inh-2: confirmation of human DNA polymerase kappa inhibitors; shares compounds with Pol eta inh-1; purified Pol-kappa, fluorescent strand-displacement substrate; Potency, µM, hits mostly inhibitors; 76% of 920 active
Pol eta inh-2: confirmation of human DNA polymerase eta inhibitors; Pol eta primer extension, TAMRA/BHQ fluorescence, 10 min; Potency, µM, actives largely listed as inhibitors; 64% of 2,600 active; shares compounds with Pol eta inh-1
Numbers stand for hits; - = inactive; ? = inconclusive; . = no result shown; [ ] = another dose, or the depositor's remark. Unless noted, calls come from the whole dose curve; as a rule, active = well fitted curve in the direction sought with a large enough effect; inconclusive = small, poorly fitted or top-dose-only effect, or another doubt; inactive = no such curve, though single readings can be large; an effect the other way counts as inactive or inconclusive.

SMILES	Pol iota inh	Pol kappa inh-1	PI5P4K alpha inh	Pol beta inh	Pol eta inh-1	WRN inhibitor	Pol eta inh-2	others
O=C(CSc1nc(=O)n2cc(Cl)ccc2n1)Nc1cccc2ccccc12	?	-	?	.	?	-	.
Cc1ccc(C2N=C(Nc3nc4ccccc4o3)NC3=C2C(=O)CC(C)(C)C3)cc1 (stereo not drawn)	-	-	.	.	.	.	.	HEK293 viability=-
c1coc(-c2nc3ccccc3nc2-c2ccco2)c1	?	?	.	17.8µM	50.1µM	?	?
CNc1cncc(-c2cccc(C(=O)N(C)C)c2)n1	.	.	-	.	.	-	.
Cc1c(Cl)cnc(NC(=O)COC(=O)c2ccc3c(c2)OCO3)c1Cl	-	-	-	-	?	-	.
COc1ccc(S(=O)(=O)N2CCN(c3ccc(C)cc3C)CC2)cc1OC	-	-	-	-	-	-	.
COc1ccc2c(c1OC)C(=O)OC2Nc1nc(-c2cc3cc(Br)ccc3oc2=O)cs1 (stereo not drawn)	?	-	?	?	-	-[11.6 µM]	?
CN(C)N1C(=O)/C(=C/c2ccco2)SC1=Nc1ccccc1	?	-	-	.	-	-	.
CCn1c(/C=C/c2ccc(O)c(O)c2)nc2ccccc2c1=O	?	79µM	?	22µM	14µM	?	67
CC(=O)C1=C(C)OC2(O)c3ccccc3C(=O)C12O (stereo not drawn)	1µM	-	-	-	79µM	-	?
O=C(O)c1ccc(CSc2n[nH]c(-c3ccco3)n2)cc1	20µM	45µM	-	?	11µM	?	?
COC(=O)c1ccccc1C(=O)c1cccc2ccccc12	-	-	-	-	-	-	.
Cn1c(N)c(S(=O)(=O)N2CCCC2)c(=O)n(C)c1=O	-	-	-	-	-	-	.
COc1ccc(OC)c(N(CC(=O)Nc2ccccc2)S(=O)(=O)c2ccccc2)c1	-	-	-	-	-	-	.
COc1ccccc1OCCOc1ccc(/C=C2\C(=N)N3N=C(S(C)(=O)=O)SC3=NC2=O)cc1	-	-	-81.3	?	22.4µM	-[11.6 µM]	?	Pol kappa inh-2=?
CCC(=O)OC1(C)C(=O)C=C2C=C(CCCC(=O)OC)OC=C2C1=O (stereo not drawn)	?	?	?	.	25.1µM	-[11.6 µM]	53.6
COc1ccc(CC(=O)Nc2sc3c(c2C(=O)Nc2ccc(C)cc2)CCCCC3)cc1	-	-	.	?	?	.	?	Pol kappa inh-2=?
O=C1NC(=Nc2ccccc2Cl)S/C1=C\c1cc([N+](=O)[O-])ccc1O	35µM	?	-67	?	79µM	-	.	Pol kappa inh-2=?
CC(=O)n1cc(N(C(=O)CCl)c2ccccc2)c2ccccc21	-	-	-	-	14µM	-	43
CC(C)CC(NC(=O)/C(=C/c1ccco1)NC(=O)c1ccc(Br)o1)C(=O)O (stereo not drawn)	?	71µM	-	-	22µM	-[11.6 µM]	.	Pol kappa inh-2=?
Cc1ccc(C(=O)N/C(=C\c2ccc(C)o2)C(=O)O)cc1	-	?	-	?	32µM	-	?
Cc1cccc(OCC(=O)OCc2cc(=O)n3nc(-c4cccs4)sc3n2)c1	?	?	.	25.1µM	?	.	?
Cc1ccc(C)c(CN2C(=O)CSc3ccc(C(=O)NCCN4CCOCC4)cc32)c1	-	-	-	-	-	-	.	GALK confirm=-;Redox cycling=-;HEK293 viability=-
Clc1ccccc1Nc1nc2ccccc2o1	-	-	-	.	-	-	.
